Measured values: PubChem BioAssay AID1508600 (Functional Genomics Laboratory (NCATS/FGL), 2020)
The whole screen tested about 53,000 sequences, of which about 3,700 (7%) were called active.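 How the source made its calls: active means gene knockdowns whose robust z-score for IL-1 alpha signal is at least 2 or at most -2, so actives lie on both sides; inactive means the rest.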 The full list was thinned out, with actives kept by preference.

assay: Components of the Cytosolic LPS Sensing Pathway: Gene Identification via Genome-wide siRNA Screen; details: RAW264.7 macrophages, IL-1a HTRF, actives lie on both sides, screened at 100 nM (by protocol), cells primed 5 h with Pam3CSK4 first;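 further: robust z of the log signal after scaling to non-targeting control siRNA wells of the plate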
In short: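 Using IL-1a HTRF as read-out, the screen measured release from RAW264.7 cells after 48h siRNA knockdown (100 nM), 5 h Pam3CSK4 priming and 24 h cytosolic LipidA. Values were expressed relative to negative-control wells as robust z-scores.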

Sequence	z-score
GGUAGCUGAAGAAGACUUCTT against Reg2	-0.591 (inactive)
CGUAAGAUUGACUCUAGUATT against Prl6a1	0.326 (inactive)
GGGACGUGCAAUUGUCUGATT against Mfsd6	0.0857 (inactive)
GGCGAAAGUAAGACAAAGUTT against Ric8a	0.708 (inactive)
GGAGAUGUUGGACUUCAUGTT against Nxnl2	-2.42 (active)
CCUGCGUUGACCAAUCAGATT against C2cd2l	-1.26 (inactive)
GCCAACCUCUGUGUGUAUUTT against Olfr1263	0.799 (inactive)
GCUGGUCAAGGGUCUAGAGTT against Saa3	-2.05 (active)
GGCGUGUUGAGACAAUCCUTT against Lkaaear1	-0.815 (inactive)
CCUUCGUAGUCUUGAUGUGTT against Olfr1179	-0.104 (inactive)
GCCGUUUUAUGUGGCAGAATT against Slc35d3	0.141 (inactive)
GGAAUACUGAAUUUAAGGATT against Olfr1416	1.25 (inactive)
GCCCAAAGGUCAAGGAUAUTT against Rptn	-0.036 (inactive)
GGGAAUUUGGUAUCAAUUUTT against Epgn	1.7 (inactive)
GCGAGUUUAAUGUUUAUGCTT against Pdgfra	-1.29 (inactive)
GGGAAGUGACCAUCAAGAATT against Slc8a3	2.56 (active)
GGCAUUACAUUUCAAUGAATT against Serpinb12	-0.71 (inactive)
GGUGAAGACCAUCUUGACCTT against Clcnkb	-1.74 (inactive)
CCCAGAGCCAGGUUCAAACTT against AY702103	0.78 (inactive)
GGAGGAGACUCAGCAGAUUTT against Gzmn	2.29 (active)
GGACUUGAUCAAUGGCUAUTT against Wscd1	-0.043 (inactive)
GGAUUUGAUUCCGCCAACGTT against Pon2	-2.03 (active)

Sequence	z-score
GGUGUGAGUGUAAGUUUAUTT against Wnt16	1.1 (inactive)
GCGACUCCCACAUACUCAGTT against Muc19	-0.215 (inactive)
GGUUUUGGGCAAAAUUGAGTT against Edf1	-0.899 (inactive)
GGACAGAUCUUUGAAGCAGTT against Vps18	-1.7 (inactive)
UAGUCAUCUUCACUCUCCUTT against Olfr1249	-0.907 (inactive)
GGUAAAUGUGAAUGUAAGGTT against Ntn4	0.73 (inactive)
CCAGAAACCGUGAUAAAAUTT against Immp2l	2.12 (active)
CGACAACACAGUUAUUAUUTT against Pld1	0.338 (inactive)
GGAGUGGUGUGUCAUUGAUTT against Impact	-0.663 (inactive)
GGCCCAUCCUGAAACCAAATT against Wfdc15b	-2.04 (active)
GGAGAAUGCUAAGGUUACUTT against Pcdhga9	0.269 (inactive)
GGUGUUGUCAGAAGUUUAATT against Slc22a13b	1.8 (inactive)
GGGAUUUUCAAAGUGAGAATT against Pmaip1	-0.502 (inactive)
GCGAAUCUCCACAAGAUGGTT against 2300002M23Rik	-0.0187 (inactive)
GCCGAUUCUUCAAUGUGCGTT against Ribc1	-0.242 (inactive)
GCAACUAGCGUGUGUUCCUTT against Arpc1a	2.4 (active)
GGACUCAAUAAGAACCUCGTT against Papss1	-1.25 (inactive)
CCUGAAACAUUCAGUGUCUTT against Apool	0.293 (inactive)
UCUAUCUCAUUACUAUUGUTT against Olfr190	0.649 (inactive)
GGGUAGAAUGACUUUGGCCTT against Cldn2	1.19 (inactive)
GGUGGUUAGAUCUUACGCUTT against Tmem184a	4.37 (active)
GCGGGAACUUAAAGUUUACTT against Yars	3.18 (active)

Sequence	z-score
CCAGAUGCUAUGCUAGGGATT against Clec4a1	-0.0541 (inactive)
CCGAAAUUUUGAGUACUGUTT against Vmn1r67	0.285 (inactive)
GCCUAAGCCCUUAAAGCGUTT against Lrrc41	0.643 (inactive)
GGACAUCCAGACCAAUGUCTT against Psmd8	1.1 (inactive)
CCAUCAUGACGGUUCCCUATT against Mrgpra5	-1.43 (inactive)
GGUACCUGAGUCCAUCUCATT against Sntb1	-0.219 (inactive)
GCUGCUGGAUGCAACCAAATT against Slc16a3	-0.379 (inactive)
CCUCGUAGGGCCUAUGGUATT against Cyth4	-2.17 (active)
GGAGUUGUUACUCUAUUUUTT against Pkd2l2	-0.426 (inactive)
CGUCACUGAUGUGGCUUUUTT against Plpp6	0.755 (inactive)
GGAUGUCUCGGCAUAGUUCTT against Lpar1	-0.64 (inactive)
GGUAAUGAUACCUUGAAUGTT against H60a	2.11 (active)
GGUCAUGAACCUCAUCAUCTT against Nckap1l	-0.552 (inactive)
CGUUUAAAGACUAGCAAGATT against Tab1	0.0468 (inactive)
GGAGACUGUCAGAAAGUUATT against Olfr1164	-0.769 (inactive)
GCAUGCCCGUAAUCAAGUGTT against Racgap1	0.104 (inactive)
GGCCUAUAUUGAUGAUUUUTT against 4930503L19Rik	2.31 (active)
GCGGGUAUGAUGGUACCUUTT against Pomt2	1.39 (inactive)
GGAAUUUUAUGCCAAGAAUTT against Hip1r	-3.89 (active)
GGCCGUUAUUAAAUUCAUATT against Twsg1	-0.609 (inactive)
CGAGAAAAACGAUUUACUGTT against Orai2	-0.527 (inactive)
GGGCGAACAGGACAAUUAUTT against Med22	-0.421 (inactive)

Sequence	z-score
GGAAGAGGAGGAGUACAAGTT against Fnbp1	-0.0804 (inactive)
GGCCAUGAUUUACGACGACTT against C1qtnf4	-1.22 (inactive)
CGCAUCAUAAUGAUUGUGATT against Matn2	-0.269 (inactive)
GGAGAAACUGGCUUUCUCUTT against Zp3	0.918 (inactive)
GGAGCAAGAGUCUAAAUGATT against Rubcn	-2.23 (active)
CGAUUGCUAAGGUGUUUGATT against Sfmbt1	-0.45 (inactive)
GGUAGUGAUCCUCAAAAAATT against Myc	1.84 (inactive)
CCACUAAUUACAGUAACAUTT against Akr1c20	-1.11 (inactive)
CGGAUGUGGGCAUUCGUUATT against Fbxl7	0.421 (inactive)
GGCAGCACCAUCGUCUAAUTT against 4930432E11Rik	0.622 (inactive)
GCUCCAUCUACAAACAAUGTT against Gpr37l1	1.53 (inactive)
GGAAAUCCUGAAGUUUCCUTT against Grk5	4.41 (active)
GGAUCAUCAACCAUCUAAUTT against Srsf7	-1.11 (inactive)
GCGAUUGUGCUUUUGAGCCTT against Tanc2	1.97 (inactive)
GGGUAAAGGAGAUUGUGAUTT against Ppfibp2	-0.103 (inactive)
GGGAUCCUUAAUAUUUUGATT against Dazap2	1.66 (inactive)
GCAGAUCUUGUGAUUAAUGTT against Ildr1	0.882 (inactive)
CCCUAGGUCAUAGCUUGACTT against Crtc1	1.58 (inactive)
GGUUUUUGCUGAGUCUUGCTT against Olfr299	0.00611 (inactive)
GGGAAAUUUACAGAAAGUGTT against Igtp	0.956 (inactive)
GGGAAUAUGUCUUGUGAUATT against Ddo	0.141 (inactive)
GGACUUCACAAGACUUCAATT against Nfam1	2.06 (active)

Sequence	z-score
GCACACCUAUGUCCACUCUTT against Aars	-0.923 (inactive)
GGAUGAACCAAGCUACUGCTT against Gba2	-0.541 (inactive)
GCAAAACUGAACAAAGUACTT against Xirp2	0.658 (inactive)
CGUUCUAUGGAAACUGGAGTT against Acot1	2.42 (active)
GGAACAGCAGCAGAGUGAATT against Gkap1	-1.09 (inactive)
CGGUAGAGUCAGCAUUUGATT against Sez6	-0.231 (inactive)
GGAAUUCAUCUGUGGUCUCTT against Trim50	-0.559 (inactive)
GCAUCCUUCUGAGUUGAUGTT against Tollip	-1.02 (inactive)
CCUUCUAGUUUGCCUCUGGTT against Olfr877	0.332 (inactive)
GCAAGAAUCAUCCGGUUACTT against Ttc39b	1.36 (inactive)
GCAUCACUUACAGAUAGACTT against Olfr305	-1.21 (inactive)
GCCCUACCAAAAGGAUGAUTT against Cfap300	-2.02 (active)
GCUUAGAUCACCUAAUGACTT against Parp3	1.18 (inactive)
CCUCAUAGGCUUGACAAUUTT against Exoc2	-0.0626 (inactive)
GGAAAGGAGAAGAGAAAUGTT against Scyl1	1.18 (inactive)
GUUACUACAACAGCUACUATT against Krtap19-4	-2.37 (active)
GGCGGAGUUUUUAAUACUCTT against Upb1	1.79 (inactive)
GGAGAUUAUCACAACUAUUTT against Sash3	0.845 (inactive)
GCCUGAGGAUCUAUAGAUATT against Prss29	-1.36 (inactive)
CCAACAAAAACGUACUUUGTT against 9530091C08Rik	1.24 (inactive)
